# Experimental data reported in PubChem BioAssay (Tox21).
# Records with an inconclusive call do not appear. A number with no mark means an inactive call. Active and inactive are the calls of the source. The call rests on the fitted dose curve.
# Assay: qHTS assay for small molecules that induce genotoxicity in human embryonic kidney cells expressing luciferase-tagged ATAD5 - cell viability (AID 651634); further: nearly all actives have a fitted effect of over 25% in size
# Conditions: HEK293T ATAD5-luc cells viability, CellTiter-Fluor, 15.5 h; series mostly up to 83.3 µM; activity, negative = cytotoxicity: at the top concentration
# Text: National Center for Advancing Translational Sciences [NCATS]
# NIH Chemical Genomics Center [NCGC]
# U.S. Environmental Protection Agency [EPA]
# National Institutes of Environmental Health Sciences [NIEHS]
# National Toxicology Program [NTP]
# U.S. Food and Drug Administration [FDA]
# Enhanced Level of Genome Instability Gene 1 (ELG1; human ATAD5) protein levels increase in response to various types of DNA damage. Using a luciferase reporter-gene tagged with ElG1, a cell-based assay [developed by Kyungjae Myung, NHGRI, NIH] was used to measure the induction of ATAD5 in human embryonic kidney cells (HEK293T). So, increase in luciferase activity can be used to identify the compounds that cause genetic stress. In addition to genotoxicity, these cells were also used to test for cytotoxicity by measuring the protease activity within live cells.
# Tox21 Assay Protocol Summary:
# For cytotoxicity screening, 2,000 cells in 5 uL/well were dispensed into white, solid-bottom 1536-well plates using a Multidrop Combi (Thermo Scientific) dispenser. Following transfer of 23 nL compound or DMSO vehicle by a pin tool, the plates were incubated 15.5 hr at 37C and 5% CO2. 1 ul CellTiter-Fluor reagent (Promega, Madison, WI) was then added to each plate and following 30 min incubation at 37C, fluorescence intensity was quantified on a ViewLux CCD-based plate reader.
# On the % scale 0 is the no-effect control and ±100 the full control effect.
Structure (SMILES),outcome,"activity, negative = cytotoxicity"
C[C@]12C=CC(=O)C=C1[C@@H](F)C[C@@H]1[C@@H]2[C@@H](O)C[C@@]2(C)[C@H]1CC[C@]2(O)C(=O)CO,inactive,
Cc1cc(C)c(C)c(C)c1,,5.7%
O=C(O)Cc1ccccc1Oc1ccc(Cl)cc1Cl,,13.8%
CCOc1ccccc1OCCN[C@H](C)Cc1ccc(OC)c(S(N)(=O)=O)c1,,1.56%
O=C(O)CCCCCCCCCC(=O)O,,12.5%
C=CC(=O)OCC[N+](C)(C)C,,12.5% [at 95.3 µM]
C=CCCCCCCCCOC(C)=O,,5.27%
NCC1CCC(C(=O)Oc2ccc(CCC(=O)O)cc2)CC1 (stereo not given),,-9.4%
CCCCN1C(=O)c2ccccc2C1=O,,10% [at 95.3 µM]
C=CCCCCCCCCCCCCCC,,5.55% [at 39.1 µM]
CNC(C)=O,,18.1%
CCCCNCC,,16%
CN(C)CCCN(C)C,,29.6% [at 8.08 µM]
O=Cc1ccc(C(=O)O)cc1,,16% [at 95.3 µM]
CC(=O)Nc1ccc(S(=O)(=O)Nc2cc(C)on2)cc1,,-11%
CC/C=C\CCCCCCCCCCOC(C)=O,,5.9%
C[n+]1ccccc1/C=N/O,,3.34% [at 39.1 µM]
N=C(N)S(=O)O,,20.2%
O=C(CCBr)N1CCN(C(=O)CCBr)CC1,,13.6%
Cc1ccc(O)c([N+](=O)[O-])c1,,16.4% [at 95.3 µM]

Structure (SMILES),outcome,"activity, negative = cytotoxicity"
Nc1cc(S(=O)(=O)O)ccc1O,,-16.7%
CC1(C)S[C@@H]2[C@H](NC(=O)Cc3ccccc3)C(=O)N2[C@H]1C(=O)O (tested in a mixture with another compound),,16.6%
CCCCCCCCC1CO1 (stereo not given),,13.6% [at 95.3 µM]
O=C[C@@H](O)[C@H](O)[C@H](O)CO,,11.5%
C=CCN1CCc2nc(N)sc2CC1,,13.9%
CC(C)(C)C(=O)CC(=O)C(C)(C)C,,13.7% [at 95.3 µM]
CC(C)CC(O)Cc1ccccc1 (stereo not given),,9.44%
COc1cc2nc(N3CCN(C(=O)C4CCCO4)CC3)nc(N)c2cc1OC (stereo not given),,3.05%
O=CN1CCCCC1,,6.35%
O=S(=O)(O)CC(O)CCl (stereo not given),,10.8%
C[C@@H]1CC[C@@]2(OC1)O[C@H]1C[C@H]3[C@@H]4CC[C@H]5C[C@@H](O)CC[C@]5(C)[C@H]4CC(=O)[C@]3(C)[C@H]1[C@@H]2C,,11.9% [at 39.1 µM]
CN(C)CCc1c[nH]c2ccc(C[C@H]3COC(=O)N3)cc12,,15%
CC[N+](C)(CC)CC,,7.63%
COC(=O)c1c(C)cc(O)c(C)c1O,,19.5%
Cc1cc(C)c(N)c(Cl)c1,,25.1%
O=C(O)CCC(=O)Nc1ccc(S(=O)(=O)Nc2nccs2)cc1,,4.78% [at 39.1 µM]
C[C@@H]1NC(=O)[C@@H](N)CNC(=O)[C@H](C2CCNC(N)=N2)NC(=O)/C(=C/NC(N)=O)NC(=O)[C@H](CNC(=O)C[C@@H](N)CCCN)NC1=O (stereo not given in full),inactive,
N#CC1(N)CCCCC1,,5.53% [at 95.3 µM]
BrCCOc1ccccc1,,7.63% [at 95.3 µM]
CC(=O)Oc1ccc(C(C)=O)cc1,,5.7% [at 95.3 µM]
